Only some compounds are listed: those with a hit (about 4.6% of all), similar ones and a draw of the others.
hcDAF-12 act: activates DAF-12 receptor from parasite H. contortus. HEK293 hcDAF-12 lit1-tk-luc reporter, luminescence; 0% DMSO, 100% Δ7-dafachronic acid. activation, % at 6.8 µM. 1.4% of 370,000 active;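 active means activation above the mean of all tested compounds plus 3 SD, cut at about 5.5% in these data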;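 further: 100% = response to 3 µM Δ7-dafachronic acid high control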
DAX1 inh-1: DAX1 (NR0B1) inhibition, primary screen; HEK293T StAR-luciferase reporter, SF-1/DAX-1 repression relief; inhibition, % at 6.8 µM; 1.1% of 370,000 active;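 active means inhibition above the mean over all tested compounds plus 3 SD, cut at about 3.6% in these data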;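 further: 0% = DAX-1 cells with DMSO and 100% = cells lacking DAX-1 with DMSO; higher inhibition means more luminescence from relief of DAX-1 repression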
DAX1 inh-2: inhibits human nuclear receptor DAX1. inhibition, % at 6.75 µM. 0.99% of 340,000 active. P51843. HEK293 Gal4-DAX1 luciferase reporter, luminescence;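 active means inhibition above the mean over all tested compounds plus 3 SD, cut at about 4.2% in these data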;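 further: 0% = DAX1-transfected cells with DMSO and 100% = empty-vector control cells with DMSO; inhibition shows as a rise in luminescence from relieved DAX1 repression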
ssDAF12 agonist: S. stercoralis DAF-12 activation, primary screen; activation, % at 6.8 µM; 1% of 370,000 active; HEK293 ssDAF-12/GRIP1 lit1-tk-luc reporter, luminescence; % of 3 µM dafachronic acid response;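 active means activation above the mean over all tested compounds plus 3 SD, cut at about 0.9% in these data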;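 further: 0% = DMSO-only wells and 100% = 3 µM delta7-dafachronic acid wells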
hgDAF12 agonist: agonists of H. glycines DAF-12 nuclear receptor | HEK293 GAL4-hgDAF12 UAS-luciferase reporter, agonist luminescence; normalized to butyrate control | activation, % at 6.8 µM | AID 687014 | 1.8% of 370,000 active;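 active means activation above a cutoff set at the mean of all screened compounds plus 3 SD, cut at about 10% in these data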;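 further: 0% = DMSO wells and 100% = sodium butyrate wells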
Wee1 degr inh: blocks degradation of human Wee1 kinase; P30291; reporter increase, % at 5 µM; HeLa Luc-Wee1K328M stability, luciferase luminescence; 100% = proteasome inhibitor MG132 effect; 1.2% of 220,000 active;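 active means activation above the mean of all tested compounds plus 3 SD, set per screening run, cut at about 8.8% in these data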;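 further: cells exposed to compound for 20 h before luminescence read; 0% = DMSO alone and 100% = MG132 at 30 µM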
LXR ag: LXR-beta agonism as hcDAF-12 counter-screen | shares compounds with hcDAF-12 act | HEK293 Gal4-LXR tk-luc reporter, luminescence, 24 h; normalized: DMSO 0%, positive control 100% | activation, % at 6.8 µM | 3,400 tested, under 10 active;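 active means mean percent activation of the reporter above a cutoff set as the average over tested compounds plus their standard deviation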
Target sequence (P55055 whole entry, looked up, the tested form may be a part): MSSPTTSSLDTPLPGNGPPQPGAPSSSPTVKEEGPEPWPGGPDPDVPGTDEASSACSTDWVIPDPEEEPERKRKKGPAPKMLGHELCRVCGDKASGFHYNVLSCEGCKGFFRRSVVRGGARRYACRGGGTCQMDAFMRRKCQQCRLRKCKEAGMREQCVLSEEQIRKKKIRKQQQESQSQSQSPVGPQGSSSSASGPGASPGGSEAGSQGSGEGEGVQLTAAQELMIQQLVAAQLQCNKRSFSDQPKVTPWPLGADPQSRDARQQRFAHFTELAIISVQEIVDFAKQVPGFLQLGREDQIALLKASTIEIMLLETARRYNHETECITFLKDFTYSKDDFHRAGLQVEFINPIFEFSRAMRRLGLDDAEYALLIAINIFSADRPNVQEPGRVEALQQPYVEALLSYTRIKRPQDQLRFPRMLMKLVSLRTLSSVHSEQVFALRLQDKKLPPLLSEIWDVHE
hcDAF12 ag: hcDAF-12 agonism, confirmation assay; shares compounds with hcDAF-12 act; HEK293 hcDAF-12 lit1-tk-luc reporter, luminescence; % of Δ7-dafachronic acid response; activation, % at 6.8 µM; 61% of 3,400 active; AID 743032;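 active means mean activation across triplicate tests above the threshold derived from the earlier primary screen, cut at about 5.5% in these data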;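 further: 0% = DMSO only wells and 100% = 3 µM Δ7-dafachronic acid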
The depositor's hits bear a star; nt = no result given.

SMILES	hcDAF-12 act	DAX1 inh-1	DAX1 inh-2	ssDAF12 agonist	hgDAF12 agonist	Wee1 degr inh	LXR ag	hcDAF12 ag
C=CCSc1nc2c(C(=O)OCC)nnn2c2ccccc12	2.4	-0.4	-0.1	-0.2	0.5	nt	nt	nt
COc1ccc(/C=C2\CCc3ccccc3C2=O)cc1O	8.5*	0.5	-2.2	0.8	5.9	nt	1.2	6.9*
COc1ccc2nc(N=Nc3ccc(O)c4ccccc34)sc2c1	11.9*	-0.4	-0.1	0.6	1.9	-1.4	-0.2	1.5
CC(=O)c1ccc(OCc2cc(C(=O)N(C)C3CCOC3)no2)cc1 (centres undefined)	7.1*	4.0*	2.6	0.6	10.9*	nt	0.6	6.8*
COc1ccc(S(=O)(=O)N2CCCCC2c2cc(C(=O)Nc3ccc(F)c(Cl)c3)no2)cc1 (centres undefined)	-0.1	-0.3	nt	-1.5	-3.8	nt	nt	nt
N#CC1(Nc2ccc3ccccc3c2)CCCC1	6.9*	4.1*	2.8	0.3	9.1	nt	0.2	7.0*
CCOc1ccc(NC(=S)NNc2ccnc3cc(Cl)ccc23)cc1	7.9*	0.8	0.6	-1.5	-0.4	0.6	-0.6	-2.1
Cc1cc(NC(=O)C2Oc3ccccc3OC2C)no1 (centres undefined)	7.0*	0.5	-0.7	0.1	2.3	0.8	-0.1	2.0
O=C(CSc1nc2sc3c(c2c(=O)n1-c1ccc(Cl)cc1)CCC3)Nc1ccc(C(=O)O)cc1	7.9*	0.7	nt	-0.8	-0.5	nt	-0.2	2.5
Cc1noc(C)c1C(=O)Nc1ccc(N(C)C)cc1	-2.1	-0.5	0.9	-0.8	-1.0	nt	nt	nt
Fc1cccc(Cl)c1/C=N/Nc1ccccn1	7.0*	0.3	0.9	0.6	6.4	-2.9	0.2	10.0*
C/C(=N\Nc1ccc([N+](=O)[O-])cc1)c1cccc(N)c1	1.2	-1.2	0.9	-1.5	8.3	-3.2	nt	nt
O=[N+]([O-])c1ccccc1/C=C/C=Nn1c(-c2ccc(F)cc2)n[nH]c1=S	6.6*	-0.3	nt	0.1	3.2	nt	-0.2	5.1
Cc1cccc2sc(NNC(=O)c3ccc4c(c3)OCCO4)nc12	9.4*	-0.3	1.8	0.0	0.8	2.5	-0.3	3.0
COc1ccc(/C=C2\C(=O)NC(=S)N2C(=O)c2ccc(C)cc2)cc1	7.4*	2.0	0.9	-0.4	8.0	-0.2	-0.3	0.8
Nc1[nH]c(C(=O)c2ccccc2)c(-c2ccc(Br)cc2)c1C(=O)c1ccc(Br)cc1	1.2	-0.5	nt	-1.2	2.0	nt	nt	nt
CC(C)(C)NC(=O)c1nc2ccccc2s1	-0.1	-0.3	0.9	-1.4	1.4	-1.5	nt	nt
Cc1ccc(CN2CCCCC(NC(=O)c3ccccc3)C2=O)cc1 (centres undefined)	-3.2	-1.4	nt	-0.5	-1.9	nt	nt	nt
C=CCN1[C@@H](C)COc2cccc(N3CCCC3)c2S1(=O)=O	-2.5	-0.4	nt	-1.1	3.1	nt	nt	nt
Cc1cc(C)n2nc(Nc3ccccc3)cc2n1	7.2*	1.3	0.9	0.4	1.6	1.6	0.3	10.9*
Cc1c(Cl)cccc1N1C(=O)CC(N(O)c2ccccc2)C1=O (centres undefined)	-1.8	-0.7	0.2	-1.3	-0.7	0.3	nt	nt
CC(=O)Nc1ccc(N=Nc2c(C)[nH]n(C(N)=S)c2=O)cc1	0.7	0.6	0.8	-1.0	0.8	1.5	nt	nt
Cc1ccc(NC(=O)c2cnn(-c3ccccc3)c2C)c(C)c1	1.9	1.0	1.9	-0.3	7.3	nt	nt	nt
CC(C)OC(=O)N(C)C[C@@H]1OCc2cnnn2CCCC(=O)N([C@H](C)CO)C[C@@H]1C	0.1	0.5	0.6	-0.3	0.2	nt	nt	nt
COc1cc2cc(C(c3nnnn3C(C)(C)C)N3CCc4ccccc43)c(=O)[nH]c2cc1OC (centres undefined)	7.3*	-0.3	-0.3	-0.5	-0.8	-3.6	-0.5	-0.2
Cc1ccc(NC(=O)c2cc3ccccc3o2)cc1Cl	8.8*	3.1	6.8*	0.0	13.1*	nt	1.3	5.9*
C[C@H](NC(=O)[C@H](Cc1ccccc1)NC(=O)c1cc2cc(Cl)ccc2n1C)C(=O)O	6.8*	-0.4	-0.4	0.3	0.9	nt	-0.2	3.5
CC(c1ccon1)N(C)C(=O)c1cccc(OC2CCN(S(C)(=O)=O)CC2)c1 (centres undefined)	-2.0	-1.7	-1.4	-0.7	-1.4	nt	nt	nt

Source: PubChem
